Experimental data reported in article PMC7862700, “An all-to-all approach to the identification of sequence-specific readers for epigenetic DNA modifications on cytosine”.

Experiments:
Assay in all cases: DAPPL (digital affinity profiling via proximity ligation, sequencing); 10 mM Tris-HCl pH 7.5, 50 mM NaCl, 1 mM DTT, 4% glycerol, room temperature, 30 min; GST-TFs on glutathione beads, 16-mer random dsDNA library, 0.1% formaldehyde crosslink after washing; high values mean tight binding
Settings in all cases: protein: recombinant; tags: N-terminal GST; dsDNA, one strand shown
[1] = target: T1, FLI1 (Homo sapiens, UniProt Q01543 1-452)
T1 sequence: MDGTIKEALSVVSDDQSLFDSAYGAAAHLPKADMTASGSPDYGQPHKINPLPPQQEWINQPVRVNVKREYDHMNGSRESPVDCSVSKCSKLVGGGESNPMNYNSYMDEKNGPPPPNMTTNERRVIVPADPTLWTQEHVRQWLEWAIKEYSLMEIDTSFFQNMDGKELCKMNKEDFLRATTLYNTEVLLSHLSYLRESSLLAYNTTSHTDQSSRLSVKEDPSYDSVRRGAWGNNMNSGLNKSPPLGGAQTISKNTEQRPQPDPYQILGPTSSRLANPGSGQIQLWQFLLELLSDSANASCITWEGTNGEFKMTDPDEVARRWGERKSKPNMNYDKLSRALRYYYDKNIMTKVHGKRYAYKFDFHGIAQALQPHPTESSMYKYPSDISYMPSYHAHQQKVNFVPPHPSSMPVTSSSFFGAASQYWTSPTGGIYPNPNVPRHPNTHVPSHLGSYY
Procedure, shortened: (§1)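 Binding signal is defined as a hexamer's read frequency for one factor over its frequency for the tag-only sample. To obtain reads, GST-fused human transcription factors were expressed in yeast, captured on glutathione beads, barcoded with DNA and pooled with that sample. Pools met 200 nmole of a 16-mer random double-stranded DNA library in Tris/NaCl/DTT/glycerol buffer for 30 min at room temperature before washing, 0.1% formaldehyde crosslinking, proximity ligation (BsaI/T4 ligase, 1 h, 37 °C), PCR and Illumina NextSeq500 sequencing.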

[2] = target: T2, SPIC (Homo sapiens, UniProt Q8N5J4 1-248)
T2 sequence: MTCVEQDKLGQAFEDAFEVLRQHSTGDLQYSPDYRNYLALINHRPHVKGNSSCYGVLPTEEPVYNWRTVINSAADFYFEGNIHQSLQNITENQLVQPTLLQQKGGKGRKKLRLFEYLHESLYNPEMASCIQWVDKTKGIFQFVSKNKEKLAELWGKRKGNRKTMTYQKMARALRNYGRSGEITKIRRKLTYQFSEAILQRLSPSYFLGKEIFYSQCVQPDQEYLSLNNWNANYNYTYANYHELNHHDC
Procedure, shortened: as §1

[3] = target: T3, ETV2 (Homo sapiens, UniProt O00321 1-342)
T3 sequence: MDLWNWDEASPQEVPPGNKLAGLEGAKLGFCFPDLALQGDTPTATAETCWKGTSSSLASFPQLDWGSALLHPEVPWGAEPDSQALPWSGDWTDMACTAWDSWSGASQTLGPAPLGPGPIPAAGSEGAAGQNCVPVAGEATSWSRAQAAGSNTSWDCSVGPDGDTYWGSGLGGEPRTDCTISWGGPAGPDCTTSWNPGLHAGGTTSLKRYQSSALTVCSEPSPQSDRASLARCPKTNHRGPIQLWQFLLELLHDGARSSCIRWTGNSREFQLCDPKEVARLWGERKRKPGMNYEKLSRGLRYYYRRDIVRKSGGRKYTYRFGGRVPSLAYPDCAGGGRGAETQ
Procedure, shortened: as §1

[4] = target: CRX (Homo sapiens, UniProt O43186 1-299)
Sequence of CRX (O43186 whole entry): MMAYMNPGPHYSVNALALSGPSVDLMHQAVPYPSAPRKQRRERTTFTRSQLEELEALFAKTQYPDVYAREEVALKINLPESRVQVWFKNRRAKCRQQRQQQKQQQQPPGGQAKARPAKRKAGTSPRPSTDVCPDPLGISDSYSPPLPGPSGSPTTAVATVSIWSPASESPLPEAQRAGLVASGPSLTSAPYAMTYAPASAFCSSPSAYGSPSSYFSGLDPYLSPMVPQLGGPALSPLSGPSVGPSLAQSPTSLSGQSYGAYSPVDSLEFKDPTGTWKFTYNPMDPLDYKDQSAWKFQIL
Procedure, shortened: as §1

[5] = target: T4, ETV3L (Homo sapiens, UniProt Q6ZN32 1-361)
T4 sequence: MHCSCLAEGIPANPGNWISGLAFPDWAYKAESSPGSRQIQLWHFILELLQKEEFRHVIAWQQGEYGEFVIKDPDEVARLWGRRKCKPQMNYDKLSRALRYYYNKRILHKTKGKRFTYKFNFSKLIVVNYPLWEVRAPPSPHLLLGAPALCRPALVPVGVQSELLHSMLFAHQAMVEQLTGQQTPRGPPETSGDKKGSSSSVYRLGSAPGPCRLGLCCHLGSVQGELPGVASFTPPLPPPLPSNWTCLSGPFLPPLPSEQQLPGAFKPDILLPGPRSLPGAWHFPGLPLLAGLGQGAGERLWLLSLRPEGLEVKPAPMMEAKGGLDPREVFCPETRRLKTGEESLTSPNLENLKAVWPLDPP
Procedure, shortened: as §1

[6] = target: T5, ETV7 (Homo sapiens, UniProt Q9Y603 1-341)
T5 sequence: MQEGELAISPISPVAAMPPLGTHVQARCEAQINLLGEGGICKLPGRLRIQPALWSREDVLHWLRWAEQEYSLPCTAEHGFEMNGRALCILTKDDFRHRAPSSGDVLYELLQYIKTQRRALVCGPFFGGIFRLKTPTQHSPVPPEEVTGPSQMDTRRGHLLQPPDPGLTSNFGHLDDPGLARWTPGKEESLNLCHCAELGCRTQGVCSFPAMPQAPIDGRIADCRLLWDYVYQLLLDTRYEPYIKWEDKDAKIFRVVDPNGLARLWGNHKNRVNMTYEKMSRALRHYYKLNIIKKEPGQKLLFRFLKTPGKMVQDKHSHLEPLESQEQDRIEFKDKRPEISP
Procedure, shortened: as §1

[7] = target: T6, GABPA (Homo sapiens, UniProt Q06546 1-454)
T6 sequence: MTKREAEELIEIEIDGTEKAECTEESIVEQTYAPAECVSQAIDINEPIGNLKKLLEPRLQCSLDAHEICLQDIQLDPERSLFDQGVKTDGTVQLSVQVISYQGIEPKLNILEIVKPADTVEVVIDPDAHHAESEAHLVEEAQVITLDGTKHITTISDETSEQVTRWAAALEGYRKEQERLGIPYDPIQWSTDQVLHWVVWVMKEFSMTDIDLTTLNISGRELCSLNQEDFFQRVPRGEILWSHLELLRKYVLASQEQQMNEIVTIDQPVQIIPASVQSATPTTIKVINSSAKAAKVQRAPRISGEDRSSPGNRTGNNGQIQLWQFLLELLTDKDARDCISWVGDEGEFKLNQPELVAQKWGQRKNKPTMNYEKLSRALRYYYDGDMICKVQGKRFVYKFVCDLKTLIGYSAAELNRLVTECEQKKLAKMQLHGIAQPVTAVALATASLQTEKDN
Procedure, shortened: as §1

[8] = target: T7, EHF (Homo sapiens, UniProt Q9NZC4 1-300)
T7 sequence: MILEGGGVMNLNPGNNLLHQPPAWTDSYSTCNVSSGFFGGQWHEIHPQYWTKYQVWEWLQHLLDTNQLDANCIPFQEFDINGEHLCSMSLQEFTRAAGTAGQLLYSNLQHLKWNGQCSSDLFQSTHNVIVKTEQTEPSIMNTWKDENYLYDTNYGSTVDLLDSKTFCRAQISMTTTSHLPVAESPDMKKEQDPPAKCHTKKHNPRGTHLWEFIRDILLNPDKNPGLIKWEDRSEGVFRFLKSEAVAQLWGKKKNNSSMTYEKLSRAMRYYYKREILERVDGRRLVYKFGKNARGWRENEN
Procedure, shortened: as §1

[9] = target: T8, ELK3 (Homo sapiens, UniProt P41970 1-407)
T8 sequence: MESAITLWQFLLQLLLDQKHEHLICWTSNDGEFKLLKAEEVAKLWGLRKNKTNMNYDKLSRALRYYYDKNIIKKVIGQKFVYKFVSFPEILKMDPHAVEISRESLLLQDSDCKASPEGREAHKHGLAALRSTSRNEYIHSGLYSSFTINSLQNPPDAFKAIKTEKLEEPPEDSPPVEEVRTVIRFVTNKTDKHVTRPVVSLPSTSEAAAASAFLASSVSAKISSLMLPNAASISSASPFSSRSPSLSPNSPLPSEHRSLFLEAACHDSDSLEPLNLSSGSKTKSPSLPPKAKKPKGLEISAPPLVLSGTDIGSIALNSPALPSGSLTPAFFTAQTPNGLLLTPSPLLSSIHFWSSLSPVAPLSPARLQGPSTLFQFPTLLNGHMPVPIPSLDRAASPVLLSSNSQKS
Procedure, shortened: as §1

[10] = target: T9, ELK4 (Homo sapiens, UniProt P28324-2 1-405)
T9 sequence: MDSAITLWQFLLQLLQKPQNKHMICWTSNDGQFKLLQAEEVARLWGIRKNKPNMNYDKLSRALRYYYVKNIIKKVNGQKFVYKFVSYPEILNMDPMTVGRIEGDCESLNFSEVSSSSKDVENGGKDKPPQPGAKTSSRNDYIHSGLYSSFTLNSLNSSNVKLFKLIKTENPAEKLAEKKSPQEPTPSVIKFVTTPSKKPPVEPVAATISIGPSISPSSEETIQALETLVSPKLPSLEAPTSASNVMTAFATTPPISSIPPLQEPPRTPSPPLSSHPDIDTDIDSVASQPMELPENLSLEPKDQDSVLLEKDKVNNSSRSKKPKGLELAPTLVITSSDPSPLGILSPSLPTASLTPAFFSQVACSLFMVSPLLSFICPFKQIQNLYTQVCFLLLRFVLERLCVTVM
Procedure, shortened: as §1

[11] = target: T10, ELF3 (Homo sapiens, UniProt P78545 1-371)
T10 sequence: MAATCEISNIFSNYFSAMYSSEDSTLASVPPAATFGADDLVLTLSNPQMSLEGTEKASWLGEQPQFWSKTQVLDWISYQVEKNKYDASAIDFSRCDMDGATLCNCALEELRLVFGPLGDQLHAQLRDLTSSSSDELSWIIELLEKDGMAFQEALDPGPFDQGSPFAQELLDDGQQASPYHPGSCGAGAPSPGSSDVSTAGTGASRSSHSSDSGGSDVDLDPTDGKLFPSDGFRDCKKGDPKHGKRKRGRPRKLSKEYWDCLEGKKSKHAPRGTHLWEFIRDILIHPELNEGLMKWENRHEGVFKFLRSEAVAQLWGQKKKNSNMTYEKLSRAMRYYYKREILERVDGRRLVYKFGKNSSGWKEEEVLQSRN
Procedure, shortened: as §1

[12] = target: ETV1 (Homo sapiens, UniProt P50549 1-477)
Sequence of ETV1 (P50549 whole entry): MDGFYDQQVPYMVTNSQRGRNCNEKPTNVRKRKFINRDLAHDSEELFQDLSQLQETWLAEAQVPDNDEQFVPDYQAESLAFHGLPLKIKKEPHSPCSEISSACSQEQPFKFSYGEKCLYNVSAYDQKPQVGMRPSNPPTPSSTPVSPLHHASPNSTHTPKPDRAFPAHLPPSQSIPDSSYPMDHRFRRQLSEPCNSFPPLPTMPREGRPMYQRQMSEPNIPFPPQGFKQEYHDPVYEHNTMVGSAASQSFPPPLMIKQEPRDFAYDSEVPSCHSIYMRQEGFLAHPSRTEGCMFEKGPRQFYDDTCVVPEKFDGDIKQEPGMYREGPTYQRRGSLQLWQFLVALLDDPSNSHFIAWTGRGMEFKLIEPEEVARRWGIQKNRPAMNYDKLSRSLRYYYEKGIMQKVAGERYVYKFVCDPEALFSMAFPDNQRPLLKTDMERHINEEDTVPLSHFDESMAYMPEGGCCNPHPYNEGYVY
Procedure, shortened: as §1

[13] = target: T11, ERF (Homo sapiens, UniProt P50548 1-548)
T11 sequence: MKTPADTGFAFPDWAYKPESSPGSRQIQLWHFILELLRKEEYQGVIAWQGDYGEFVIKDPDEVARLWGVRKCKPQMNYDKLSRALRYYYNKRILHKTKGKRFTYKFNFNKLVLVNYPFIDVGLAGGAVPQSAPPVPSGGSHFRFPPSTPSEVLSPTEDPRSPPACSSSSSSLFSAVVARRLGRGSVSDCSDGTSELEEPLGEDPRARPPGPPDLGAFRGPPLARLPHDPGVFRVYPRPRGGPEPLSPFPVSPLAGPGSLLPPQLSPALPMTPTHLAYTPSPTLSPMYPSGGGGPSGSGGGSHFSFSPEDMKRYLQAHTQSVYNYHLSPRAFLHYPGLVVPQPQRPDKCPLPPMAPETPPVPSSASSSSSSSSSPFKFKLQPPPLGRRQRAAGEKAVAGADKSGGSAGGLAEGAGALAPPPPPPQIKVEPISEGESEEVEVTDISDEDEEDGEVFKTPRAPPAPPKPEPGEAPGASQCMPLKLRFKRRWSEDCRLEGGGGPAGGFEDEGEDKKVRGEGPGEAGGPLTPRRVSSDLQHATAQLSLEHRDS
Procedure, shortened: as §1

[14] = target: T12, SPDEF (Homo sapiens, UniProt O95238 1-335)
T12 sequence: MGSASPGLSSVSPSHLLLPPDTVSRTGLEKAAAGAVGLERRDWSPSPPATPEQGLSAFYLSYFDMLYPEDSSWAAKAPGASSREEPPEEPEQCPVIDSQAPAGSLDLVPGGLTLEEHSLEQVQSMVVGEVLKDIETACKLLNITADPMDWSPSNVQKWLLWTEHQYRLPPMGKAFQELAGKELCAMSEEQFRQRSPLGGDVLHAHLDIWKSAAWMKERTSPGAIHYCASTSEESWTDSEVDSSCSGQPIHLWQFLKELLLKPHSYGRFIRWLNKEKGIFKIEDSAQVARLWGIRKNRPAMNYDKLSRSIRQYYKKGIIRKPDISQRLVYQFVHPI
Procedure, shortened: as §1

[15] = target: T13, ELF5 (Homo sapiens, UniProt Q9UKW6-2 1-255)
T13 sequence: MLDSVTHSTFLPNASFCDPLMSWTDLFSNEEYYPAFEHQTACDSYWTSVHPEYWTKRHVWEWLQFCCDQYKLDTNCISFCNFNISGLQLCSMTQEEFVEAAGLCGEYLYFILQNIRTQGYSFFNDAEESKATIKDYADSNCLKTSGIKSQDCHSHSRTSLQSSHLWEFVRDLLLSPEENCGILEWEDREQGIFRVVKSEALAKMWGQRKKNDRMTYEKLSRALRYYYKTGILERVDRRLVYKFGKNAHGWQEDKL
Procedure, shortened: as §1

[16] = target: T14, ETV3 (Homo sapiens, UniProt P41162-2 1-143)
T14 sequence: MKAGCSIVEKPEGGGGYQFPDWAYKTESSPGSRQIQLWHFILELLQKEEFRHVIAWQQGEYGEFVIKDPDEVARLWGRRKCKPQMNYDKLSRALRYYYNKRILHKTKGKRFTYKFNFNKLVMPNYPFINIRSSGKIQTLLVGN
Procedure, shortened: as §1

[17] = target: ETV6 (Homo sapiens, UniProt P41212 1-452)
Sequence of ETV6 (P41212 whole entry): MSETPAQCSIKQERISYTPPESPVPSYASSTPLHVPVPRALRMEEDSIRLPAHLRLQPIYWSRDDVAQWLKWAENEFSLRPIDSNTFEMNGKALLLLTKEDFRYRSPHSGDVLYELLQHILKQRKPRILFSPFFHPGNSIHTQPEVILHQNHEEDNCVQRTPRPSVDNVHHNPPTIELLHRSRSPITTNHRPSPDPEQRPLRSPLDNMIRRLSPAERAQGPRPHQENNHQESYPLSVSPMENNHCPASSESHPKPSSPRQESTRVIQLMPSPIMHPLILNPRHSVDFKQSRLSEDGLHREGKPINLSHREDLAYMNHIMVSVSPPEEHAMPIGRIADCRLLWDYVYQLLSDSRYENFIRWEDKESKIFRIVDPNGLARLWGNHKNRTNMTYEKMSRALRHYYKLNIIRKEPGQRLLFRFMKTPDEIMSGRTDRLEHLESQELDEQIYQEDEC
Procedure, shortened: as §1

TCGTTA
binding signal [1]: 1 fold enrichment (6-mer frequency, TF over GST control)
binding signal [2]: 1.02 fold enrichment (6-mer frequency, TF over GST control)
binding signal [3]: 1.08 fold enrichment (6-mer frequency, TF over GST control)
binding signal [4]: 1.1 fold enrichment (6-mer frequency, TF over GST control)
binding signal [5]: 1.01 fold enrichment (6-mer frequency, TF over GST control)
binding signal [6]: 1.06 fold enrichment (6-mer frequency, TF over GST control)

GTTTGT
binding signal [1]: 1.15 fold enrichment (6-mer frequency, TF over GST control)
binding signal [7]: 1.03 fold enrichment (6-mer frequency, TF over GST control)
binding signal [8]: 1.03 fold enrichment (6-mer frequency, TF over GST control)
binding signal [9]: 1.06 fold enrichment (6-mer frequency, TF over GST control)
binding signal [2]: 1.01 fold enrichment (6-mer frequency, TF over GST control)
binding signal [10]: 1.19 fold enrichment (6-mer frequency, TF over GST control)
binding signal [11]: 1.07 fold enrichment (6-mer frequency, TF over GST control)
binding signal [12]: 1.04 fold enrichment (6-mer frequency, TF over GST control)
binding signal [13]: 1.06 fold enrichment (6-mer frequency, TF over GST control)
binding signal [5]: 1.06 fold enrichment (6-mer frequency, TF over GST control)
binding signal [14]: 1.01 fold enrichment (6-mer frequency, TF over GST control)
binding signal [6]: 1.11 fold enrichment (6-mer frequency, TF over GST control)
binding signal [15]: 1.03 fold enrichment (6-mer frequency, TF over GST control)
binding signal [16]: 1.06 fold enrichment (6-mer frequency, TF over GST control)
binding signal [17]: 1.11 fold enrichment (6-mer frequency, TF over GST control)
